Experimental data from PubChem BioAssay (EPA / NIEHS).
Several values for one entry are separate records, joined by “and”; a condition that tells them apart may be missing. Identical values can stand only once. Inconclusive results are not listed. More than one record can exist for a structure, and the calls need not agree. Activity calls are given as the source filed them. The calls were made as follows, unless noted: active = hit-call score of the fitted dose curve at least 0.9, where 1 is the maximum; inactive = score below 0.9.

How the values were obtained:
[1] = biological target: Estrogen receptor (Homo sapiens) (UniProt P03372); experiment: CCTE_Deisenroth_AIME_384WELL_LUC_Shift: CCTE's 384-well Estrogen Receptor Transactivation Assay with AIME metabolic competence data shift (ERTA luciferase; difference in metabolism positive and negative), Deisenroth Lab (AID 2284041);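 also: shift is response with S9 minus without S9 so positive means metabolism raised ER signal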
Method in brief: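 Here, parent compounds undergo 2 h phase I metabolism by PB/BNF-induced rat S9 before 24 h transactivation in VM7Luc4E2 cells; the curve models S9-positive minus S9-negative response over a 10-point series.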

[2] = tested on: DIO2 (gene 1734); experiment: CCTE_GLTED_hDIO2: CCTE's human Deiodinase 2 (DIO2) Inhibition Assay, Great Lakes Toxicology and Ecology Division (GLTED) Lab (AID 2284050; active = hit-call score of the fitted dose curve at least 0.9, where 1 is the maximum)
Method in brief: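 Triplicate cell-free incubations (3 h) of human DIO2 with chemical preceded colorimetric Sandell-Kolthoff quantitation of liberated iodide; DMSO served as negative control for curve fitting.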

[3] = CCTE_Shafer_MEA_dev_active_electrodes_number: CCTE's Neural Network Formation Assay for Number of Active Electrodes, Shafer Lab (AID 2284040; active = hit-call score of the fitted dose curve at least 0.9, where 1 is the maximum;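 as to AC50: potency for loss of active electrodes versus DMSO so lower counts are hits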)
Method in brief: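 Developing rat cortical networks on MEAs, exposed DIV 0–12. Value is the AUC of active-electrode counts (≥5 spikes/min) from days 5, 7, 9, 12, relative to DMSO.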

[4] = CCTE_Shafer_MEA_dev_burst_rate: CCTE's Neural Network Formation Assay for Burst Rate, Shafer Lab (AID 2284042);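 as to AC50: potency for loss of burst rate below DMSO control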
Method in brief: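 Rat primary cortical cultures on PEI/laminin MEA; compound from plating, re-dosed at DIV 5, 9 media change. Single-electrode bursts/recording length, well mean of active electrodes; AUC over DIV 5–12 recordings; loss-of-signal vs DMSO.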

[5] = CCTE_Shafer_MEA_dev_per_burst_interspike_interval: CCTE's Neural Network Formation Assay for Burst Interspike Interval, Shafer Lab (AID 2284044);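 also: mean spike spacing inside bursts as AUC over recordings on days 5 7 9 12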;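 as to AC50: potency for a decrease of within-burst interspike interval below DMSO level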
Method in brief: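 Rat cortical primary cultures, 16 electrodes/well; compound from plating, renewed with full media change DIV 5 and 9. Spikes via adaptive detector; per-burst ISI well-mean over active bursting electrodes; AUC of DIV 5/7/9/12 recordings; loss-direction fit vs DMSO.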

[6] = CCTE_Shafer_MEA_dev_burst_duration_mean: CCTE's Neural Network Formation Assay for Mean Burst Duration, Shafer Lab (AID 2284045)
Method in brief: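 Network-formation assay in primary rat cortical neurons; treatment spans twelve days of development. Mean burst duration per well is integrated by trapezoidal AUC and fitted in the loss-of-signal direction against DMSO baseline.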

[7] = CCTE_Shafer_MEA_dev_interburst_interval_mean: CCTE's Neural Network Formation Assay for Mean Interburst Interval, Shafer Lab (AID 2284046);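 also: well-mean interburst interval of bursting electrodes as AUC over four recording days; curve fitted for decrease in interburst interval relative to DMSO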
Method in brief: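 Rat cortical neurons, 1.5 x 10^5 cells/well, 48-well MEA; compound from day 0 through DIV 12, media and treatment renewed DIV 5/9. Recordings DIV 5, 7, 9, 12; well-mean interburst interval → trapezoidal AUC, loss direction vs DMSO.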

[8] = CCTE_Shafer_MEA_dev_inter_network_spike_interval_mean: CCTE's Neural Network Formation Assay for Mean Inter-network Spike Interval, Shafer Lab (AID 2284047)
Method in brief: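 Primary rat cortical neurons on PEI-coated 48-well MEAs (16 electrodes/well) were exposed from plating day 0 to DIV 12, with dosing renewed at DIV 5 and 9. Recordings at DIV 5, 7, 9, 12 were collapsed by trapezoidal AUC, loss-of-signal fit vs DMSO.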

[9] = CCTE_Shafer_MEA_dev_network_spike_number: CCTE's Neural Network Formation Assay for Number of Network Spikes, Shafer Lab (AID 2284048);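 also: synchronized bursts across electrodes counted on days 5 7 9 12 and integrated as AUC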
Method in brief: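 Extracellular recordings from 16-electrode wells track network formation in rat cortical cultures under continuous treatment from plating. The endpoint is network spike number, expressed as AUC across DIV 5–12 relative to DMSO vehicle.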

[10] = CCTE_Shafer_MEA_dev_network_spike_peak: CCTE's Neural Network Formation Assay for Mean Number of Electrodes in Network Spike, Shafer Lab (AID 2284049);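 as to AC50: fitted for loss of signal meaning fewer electrodes in network spikes than DMSO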
Method in brief: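 Continuous 12-day exposure of rat cortical cultures, starting at plating, on MEA plates. Endpoint: electrodes participating in network-spike peaks, AUC across DIV 5–12, DMSO as negative control.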

Estrogen receptor (Homo sapiens), sequence (P03372 whole entry, looked up): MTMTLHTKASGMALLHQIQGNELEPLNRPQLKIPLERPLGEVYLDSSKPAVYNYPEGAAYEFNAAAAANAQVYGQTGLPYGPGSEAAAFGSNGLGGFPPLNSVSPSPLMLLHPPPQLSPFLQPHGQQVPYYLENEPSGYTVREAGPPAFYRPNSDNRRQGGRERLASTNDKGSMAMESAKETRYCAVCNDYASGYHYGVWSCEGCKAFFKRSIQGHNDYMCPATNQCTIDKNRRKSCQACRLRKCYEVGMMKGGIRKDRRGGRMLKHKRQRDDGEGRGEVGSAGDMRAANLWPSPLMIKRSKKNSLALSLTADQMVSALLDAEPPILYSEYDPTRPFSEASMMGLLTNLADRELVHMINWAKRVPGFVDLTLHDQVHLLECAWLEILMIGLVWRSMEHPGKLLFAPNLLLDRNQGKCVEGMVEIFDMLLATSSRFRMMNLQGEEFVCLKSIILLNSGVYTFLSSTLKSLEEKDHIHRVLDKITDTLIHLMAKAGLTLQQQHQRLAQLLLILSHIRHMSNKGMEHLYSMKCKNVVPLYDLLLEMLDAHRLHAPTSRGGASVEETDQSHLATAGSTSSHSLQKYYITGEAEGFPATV

Which outcome [1] does the source give for `N#CSCSc1nc2ccccc2s1` here?
The outcome was “inactive”.

Which outcome [1] does the source give for `C[C@]12C[C@H](O)[C@H]3[C@@H](CCC4=CC(=O)CC[C@@]43C)[C@@H]1CC[C@@H]2C(=O)CO` here?
The outcome was “inactive”.

For `CCOC(=O)COc1cc(-n2ncc(C(F)(F)F)c(C)c2=O)c(F)cc1Cl`, which outcome [1] is on record?
The outcome was “inactive”.

For `O=C(Nc1ccc([N+](=O)[O-])cc1Cl)c1cc(Cl)ccc1O`, which outcome [1] is on record?
The outcome was “inactive”.

For `CCCCCOC(=O)COc1cc(N2C(=O)C3=C(CCCC3)C2=O)c(F)cc1Cl`, which AC50 [2] is on record?
Its AC50 is 59.5 µM (active).

Which results are given for `O=C(O)c1ccccc1`?
outcome [3]: inactive; outcome [1]: inactive; outcome [4]: inactive; outcome [5]: inactive; outcome [6]: inactive; outcome [7]: inactive; outcome [8]: inactive; outcome [9]: inactive; outcome [10]: inactive

With `CC1(C)C(C=C(Cl)Cl)C1C(=O)OCc1cccc(Oc2ccccc2)c1` (centres undefined) as the molecule, how does the AC50 [3] read?
Its AC50 is 24.7 µM (active) and 10.1 µM (active).

What about the AC50 [4] of the same molecule?
Its AC50 is 27.7 µM (active).

What about the outcome [4] of the same molecule?
The outcome was “inactive”.

And the AC50 [5]?
Its AC50 is 25.5 µM (active).

What about the outcome [5] of the same molecule?
Its outcome is “inactive”.

What about the outcome [6] of the same molecule?
The outcome was “inactive”.

And the AC50 [7]?
The AC50 was 25.4 µM (active) and 10.1 µM (active).

What about the outcome [8] of the same molecule?
Its outcome is “inactive”.

What about the outcome [9] of the same molecule?
The outcome was “inactive”.

What about the AC50 [10] of the same molecule?
Its AC50 is 23.2 µM (active) and 9.11 µM (active).

Which outcome [3] does the source give for `CCCCOCCOCCOCc1cc2c(cc1CCC)OCO2` here?
The outcome was “inactive”.

What about the outcome [4] of the same molecule?
Its outcome is “inactive”.

What about the outcome [5] of the same molecule?
The outcome was “inactive”.

And the outcome [6]?
Its outcome is “inactive”.

What about the outcome [7] of the same molecule?
Its outcome is “inactive”.

And the outcome [8]?
The outcome was “inactive”.

What about the outcome [9] of the same molecule?
Its outcome is “inactive”.

What about the AC50 [10] of the same molecule?
Its AC50 is 16.9 µM (active).

For `C#CCOC(=O)[C@@H](C)Oc1ccc(Oc2ncc(Cl)cc2F)cc1`, which outcome [3] is on record?
The outcome was “inactive”.

What about the AC50 [1] of the same molecule?
Its AC50 is 19.1 µM (active).

And the outcome [4]?
Its outcome is “inactive”.

And the outcome [5]?
The outcome was “inactive”.

What about the outcome [6] of the same molecule?
The outcome was “inactive”.

And the outcome [7]?
The outcome was “inactive”.

What about the outcome [8] of the same molecule?
Its outcome is “inactive”.

And the outcome [9]?
The outcome was “inactive”.

And the outcome [10]?
Its outcome is “inactive”.

What does the source list for `CCCCC(CC)CN1C(=O)C2C3C=CC(C3)C2C1=O` (centres undefined)?
AC50 [3]: 4.74 µM (active); outcome [4]: inactive; outcome [5]: inactive; outcome [6]: inactive; outcome [7]: inactive; outcome [8]: inactive; outcome [9]: inactive; outcome [10]: inactive
